The entries come from a sample that favours hits as a whole.
Giardia FBPA inh: qHTS Assay for Inhibitors of Fructose-1,6-bisphosphate Aldolase from Giardia Lamblia; purified Giardia FBPA; Potency, µM (doses to about 59.6 µM), usual class: inhibitors; 290,000 tested, 0.71% active; AID 2451, 2010; also: nearly all actives have a fitted effect of over 55% in size
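Giardia FBPA (40 nM reagent) was preincubated 10 min at RT with compound (up to 57.5 uM final), then substrate plus GAPDH/TPI/NAD/arsenate coupling system with diaphorase/resazurin was added; resorufin fluorescence (525/598 nm) was read after 20 min.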
TbPYK inhibitor: qHTS of Trypanosoma Brucei Inhibitors | TbPYK enzyme, Kinase-Glo Plus ATP luminescence, 45 min | Potency, µM (top dose mostly 76.8 µM), actives largely listed as inhibitors | pyruvate kinase (Trypanosoma brucei), Q57TT1 | 410,000 tested, 0.12% active; also: nearly all actives have a fitted effect of over 50% in size
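Readout: single end-point luminescence (Kinase-Glo Plus, 10 min). Reaction conditions were TbPYK/substrate plus 130 uM ADP, 45 min at RT, pH 7.2 TEA buffer. No-enzyme wells served as controls, and data were normalized before concentration-response fitting.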
Shiga toxin inh: A qHTS for Small Molecule Inhibitors of Shiga Toxin | 290,000 tested, 9.2% active | inhibition, % at 38.7 µM | AID 2315, 2010 | Vero cells, Shiga toxin protein synthesis inhibition reporter; in the data active = inhibition mostly above about 28%, no sharp cut-off; inactive = mostly below about 43%
RE007 growth inh: qHTS Assay for Inhibitors of the HIV-1 protein Vpr; 360,000 tested, 0.21% active; S. pombe RE007 Vpr strain, BacTiter-Glo ATP luminescence, 24 h; Potency, µM (titrated, usually from 92.2 µM), usual class: inhibitors; active = well fitted falling curve with a large enough effect; inconclusive = small, poorly fitted or top-dose-only effect; inactive = no such curve, though single readings can be large or run the other way; also: nearly all actives have a fitted effect of over 50% in size
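Fission yeast RE007 carrying one integrated HIV-1 vpr copy, seeded at OD 0.01 in PMG+AL medium with 23 nL pinned compound. Grown 24 h at 30 degrees; viability read by BacTiter-Glo luminescence after 5 min.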
LmPK inhibitor: qHTS Assay for Inhibitors of Leishmania Mexicana Pyruvate Kinase (LmPK); 290,000 tested, 0.37% active; purified LmPK, Kinase-Glo ATP luminescence, 1 h; AID 1721, 2009; Potency, µM (highest dose often 57.5 µM), actives largely listed as inhibitors
Target sequence (Q27686 whole entry, looked up): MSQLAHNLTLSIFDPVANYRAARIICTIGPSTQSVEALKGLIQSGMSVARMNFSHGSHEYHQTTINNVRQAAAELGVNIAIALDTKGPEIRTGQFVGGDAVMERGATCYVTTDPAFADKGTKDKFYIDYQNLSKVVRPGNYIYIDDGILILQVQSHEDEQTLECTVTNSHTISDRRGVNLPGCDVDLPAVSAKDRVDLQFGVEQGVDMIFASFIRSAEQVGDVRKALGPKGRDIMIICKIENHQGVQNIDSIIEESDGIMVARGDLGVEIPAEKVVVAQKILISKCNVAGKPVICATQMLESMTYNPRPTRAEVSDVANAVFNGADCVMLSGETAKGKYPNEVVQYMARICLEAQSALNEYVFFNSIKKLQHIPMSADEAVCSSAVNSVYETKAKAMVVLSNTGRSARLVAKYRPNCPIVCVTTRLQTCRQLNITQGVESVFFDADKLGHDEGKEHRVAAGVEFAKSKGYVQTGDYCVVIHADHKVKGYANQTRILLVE
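In 50 mM imidazole pH 7.2 with 7 mM MgCl2, LmPK (0.1 nM) turned over PEP (0.5 mM) and ADP (0.1 mM) for 1 h at room temperature. Luciferase read-out of ATP.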
CHX counter: Cycloheximide Counterscreen for Small Molecule Inhibitors of Shiga Toxin. AID 2314, 2010. max response, %. 300,000 tested, 12% active. cell reporter, cycloheximide protein synthesis inhibition counterscreen; in the data active = max response mostly above about 13%, no sharp cut-off; inactive = mostly below about 14%; also: read at 38.3 µM for the half of the compounds with a filed dose
LmPK confirm: Confirmation Assay for Inhibitors of Leishmania Mexicana Pyruvate Kinase (LmPK). 150 tested, 40% active. shares compounds with LmPK inhibitor. AID 2559, 2010. purified LmPK, Kinase-Glo ATP luminescence, 1 h. Potency, µM (series often up to 57.5 µM), actives largely listed as inhibitors;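 active = compounds giving a full or partial concentration-response curve, as inhibitors or activators; inconclusive = weak, top-dose-only or unclear curve responses; inactive = no response at any tested dose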
Hits are given with their value; . = inactive; ? = inconclusive; / = no result shown; ! = repeats disagree; [ ] = dose if it differs, or a comment. Unless noted, calls follow the shape of the dose curve; as a rule, active = well fitted curve in the direction sought with a large enough effect; inconclusive = small, poorly fitted or top-dose-only effect, or another doubt; inactive = no such curve, though single readings can be large; an effect the other way counts as inactive or inconclusive.

SMILES | Giardia FBPA inh | TbPYK inhibitor | Shiga toxin inh | RE007 growth inh | LmPK inhibitor | CHX counter | LmPK confirm
Oc1ccc(O)c2c1C1c3ccccc3C2c2ccccc21 | . | / | . | / | 2.24µM | . | .
Cc1ccc(OCc2nnn(CC(=O)NS(=O)(=O)c3c(C)noc3C)c2-c2ccccc2)cc1 | / | . | / | . | / | / | /
COc1cc(Cl)c(C)cc1NC(=O)COC(=O)c1cc[n+]([O-])cc1 | . | . | . | . | 2.82µM | . | .
Cc1ccc(-n2c(=O)c3ccc(C(=O)NCc4ccccc4Cl)cc3n(Cc3cccc(F)c3)c2=O)cc1 | / | . | / | / | / | / | /
COc1cccc(/C=N/NC(=O)c2ccoc2C)c1O | . | . | 85.6 | . | 7.94µM | 38.3 | 18.3µM
COC(=O)COc1ccc(/C=C2/SC(=O)N(CC(=O)N3CCCC3)C2=O)cc1Br | . | . | . | . | . | . | .
COc1ccc(/C=N/NC(N)=S)cc1OC(=O)c1cccc2ccccc12 | . | . | 55.9 | . | . | 23.3 | .
Cc1ccc(N2C(=O)c3ccccc3C2O)nc1 (configuration not stated) | . | / | . | / | 7.08µM | . | 18.3µM
CCCSc1ccc([C@@H]2[C@H]3C(=O)N(CC)C(=O)[C@H]3[C@]3(C(=O)OC)CCCCN23)cc1 | / | . | / | . | / | / | /
N/C(=N\OC(=O)c1ccccc1)c1ccccn1 | . | ? | . | ? | 4.47µM | . | 8.19µM
Cc1ccc(-c2cc3ncc(C(=O)c4cc([N+](=O)[O-])ccc4O)cn3n2)cc1 | / | . | / | / | / | / | /
O=C(NNS(=O)(=O)c1ccc(F)cc1F)c1csc(-c2cccnc2)n1 | . | . | . | . | . | . | /
COc1ccc(-c2nc(-c3ccccn3)no2)cc1 | . | ? | . | ? | 1.58µM | . | 6.51µM
Oc1ccc(-c2nccs2)cc1 | / | . | / | . | / | / | /
CN(C)CCO | . | . | . | / | / | . | /
COc1ccc(C(=O)N=c2nc3ccccn3s2)cc1 | . | . | . | ? | ? | 38 | 16µM
COc1cc(C2Nc3ccccc3C(=O)N2c2ccccc2OC)ccc1O (configuration not stated) | . | . | . | . | . | . | /
Cc1ccccc1-c1nc(-c2ccccn2)no1 | . | ? | . | ? | 2.51µM | . | 11.6µM
O=c1c2ccccc2sn1-c1cc(S(=O)(=O)N2CCOCC2)ccc1N1CCCC1 | ? | ? | . | . | 8.91µM | . | ?
CN(Cc1ccon1)Cc1cn(C)nc1-c1ccc2c(c1)OCCO2 | . | . | . | . | . | . | .
CCn1c(SCC(=O)Nc2sc3c(c2C#N)CCC(C(C)(C)C)C3)nnc1-c1ccco1 (configuration not stated) | . | . | . | . | . | . | .
O=C(O)C1CCCCC1C(=O)Nc1nc(-c2ccc(Cl)s2)cs1 (configuration not stated) | . | . | . | . | . | . | /
CCOc1ccc(C(=O)O/N=C(\N)c2ccccn2)cc1 | . | 12.6µM | . | ? | ? | . | 6.51µM
Cc1ccc(C(=O)NNC(=O)c2ccncc2)cc1[N+](=O)[O-] | / | . | / | . | / | / | /
O=C(COC(=O)Cn1cnc2ccccc2c1=O)NNC(=O)c1ccc(Br)cc1 | / | . | / | . | / | / | /
SMILES | Giardia FBPA inh | TbPYK inhibitor | Shiga toxin inh | RE007 growth inh | LmPK inhibitor | CHX counter | LmPK confirm
Cc1oc(-c2ccc(C(=O)N(C)Cc3ccccc3)cc2)nc1CN1CCc2ccccc21 | / | . | / | / | / | / | /
NC(=O)CC(NC(=O)c1ccc(Br)cc1)c1ccc(N2CCCCCC2)c([N+](=O)[O-])c1 (configuration not stated) | . | . | . | . | . | . | /
COc1ccc(-c2cc3nc(C)n(N)c(=O)c3s2)cc1 | . | ? | . | 11.2µM | 2µM | . | 2.91µM
CCOc1ccc(NC(=O)C2Cc3ccccc3N2C(=O)c2ccccc2)cc1 (configuration not stated) | / | . | / | / | / | / | /
Cc1ccc(Cn2cccc(NC(=O)NC3CCCCC3)c2=O)cc1 | . | . | . | . | . | . | .
COC(=O)c1ccc(C)c(NC(=O)C2COc3ccccc3O2)c1 (configuration not stated) | . | . | . | . | . | . | /
O=[N+]([O-])c1cc2oc3c(c2c(C=NCc2ccccc2)c1O)CCCC3 | ? | ? | . | ? | 1µM | . | 0.819µM
O=C(Nc1ccccc1C(=O)N1CCOCC1)c1ccc(Br)cc1 | / | . | . | . | . | . | /
O=S(=O)(Nc1ccc(O)c(NS(=O)(=O)c2ccccc2)c1)c1ccccc1 | / | . | . | . | 0.447µM | . | .
Cc1ccc(S(=O)(=O)NCc2ccccc2)cc1C(=O)N1CCCCCCC1 | / | . | / | . | / | / | /
Cc1c(C(=O)NC(=S)Nc2ccc(NC(=O)c3cccs3)cc2)oc2ccccc12 | . | . | . | . | 7.08µM | . | .
CCOC(=O)Cc1nnc(NC(=O)CCc2ccccc2)s1 | . | . | . | . | . | . | /
Brc1ccc(N=Nc2ccc3ccccc3n2)cc1 | . | ? | 53.7 | . | 6.31µM | 36.3 | 8.19µM
Cn1c(-c2ccc(Br)o2)nc2ccccc21 | . | ? | . | ? | 7.94µM | 28.8 | 20.6µM
Cc1c(/C(O)=C2\C(=O)C(=O)N(CCCN(C)C)C2c2ccccc2)cnn1-c1ccccc1 (configuration not stated) | . | . | . | . | . | . | /
O=C(/C=C/Nc1ccc(Oc2ccccc2)cc1)c1ccco1 | . | ? | 70 | . | 7.9µM | 56 | 21µM
CC(=O)Nc1sc(NC(=O)c2ccco2)nc1-c1cccs1 | . | . | . | . | . | . | /
Cc1ccc(-n2[nH]c(C)c(/C=N/c3ccccn3)c2=O)cc1 | . | . | . | ? | . | . | ?
CCOC(=O)c1ccc(Cn2cnc3ccccc3c2=O)cc1 | . | ? | . | . | . | . | /
Cc1ccc(C(=O)/C=C/C(=O)c2ccc(C)cc2)cc1 | . | ? | . | . | 4µM | . | ?
Cc1nc2cc(-c3ccccc3)sc2c(=O)n1N | . | 10µM | . | ? | 2.24µM | . | 4.61µM
CC(=O)c1cc2c(cc1NC(=O)CN(C)S(=O)(=O)c1cccs1)OCO2 | / | . | / | . | / | / | /
CC(C)CN=Cc1c(O)c([N+](=O)[O-])cc2oc3c(c12)CCCC3 | ? | . | . | ? | 10µM | . | ?
CCOC(=O)C1C(=O)NC(C(=O)OCC)(C(=O)OCC)C1C(C)CC (configuration not stated) | / | . | / | . | / | / | /
CCn1c(SCC(=O)c2ccc(C)cc2)nnc1-c1ccncc1 | . | . | . | . | . | . | /
COc1ccccc1-c1cc(C(=O)N2CCN(c3ccccc3)CC2)no1 | . | . | . | . | . | . | /
Cc1ccc(Cl)cc1N1CCN(S(=O)(=O)c2ccc3c(c2)OCCO3)CC1 | . | . | . | . | . | . | .

Screening data as filed in PubChem.
